The campaign covered roughly 48,000 compounds. About 13,000 (27%) showed an effect of 50% or more. The list shows a part of the results.
The compounds below were run on Wolbachia pipientis (assay: Anti-Wolbachia Cell-Based Screen). Conditions: 5 µM.
Format: functional
Design: scale not given: in the data most compounds retested in dose-response had high values

SMILES	Percent Effect [%]
Cc1ccc(N2CCC3(CC2)CCN(C2CCOCC2)CC3)nn1.O=C(O)C(F)(F)F	-17.16
CCn1ccnc1CN(C)C1CCCN(CCc2ccccc2)C1 (configuration not stated)	17.47
COCCN(C)C(=O)c1nc2c(s1)CCCN2C	4.068
O=C(O)C(F)(F)F.O=C(O)C(F)(F)F.c1ccc(OCC2CC3(CCN(c4ncccn4)CC3)CO2)nc1 (configuration not stated)	3.683
CO[C@@H]1CN(c2ccccc2)S(=O)(=O)[C@@]12CCN(Cc1cncs1)C2	104.5
Cc1nc(CN2CCN(c3ncnc4ccccc34)CC2)no1	-20.36
CCCn1ncc(C(=O)N(Cc2cccnc2)C[C@@H]2CCC(=O)N2)c1C	-6.874
Cc1cc(C(=O)N2CCCC(C)C2)ccc1NCc1nc(C2CC2)no1 (configuration not stated)	111.9
CN1CCCC2(CCN(c3cccc(C#N)n3)C2)C1=O (configuration not stated)	8.303
c1ccc2nc(N3CCCCC3)c(NCc3nnc4n3CCC4)nc2c1	-16.15
COc1ccc(CN(C)c2nccc(-c3cn(C)nc3C)n2)cc1	-45.72
COCc1ncn(Cc2nc(-c3ccc(OC)c(OC)c3)oc2C)n1	7.274
FC(F)(F)c1cccc(CN2CCOC[C@H](Oc3cccnc3)C2)c1	-1.353
COc1cccc(CCNC(=O)c2ccc(=O)n(C)c2)c1	11.31
CC(C)C(=O)Nc1cc(C(C)(C)C)nn1-c1ccccn1	3.907
CN(CC(=O)N1CCCC1c1noc(C2CC2)n1)Cc1ccccc1 (configuration not stated)	125
CCOc1ccc(C(=O)NC2CCN(c3ncccn3)CC2)cc1C	5.908
CC(C)(C(=O)NCCS(N)(=O)=O)c1cccc(Br)c1	-14.63
Cc1c(C(=O)NCC(F)(F)F)nnn1-c1ccccc1Cl	-14.83
COc1ccc(S(=O)(=O)N2CCC[C@@H]3CN(C(=O)C4CC4)C[C@@H]32)cc1F	83.03
FC(F)(F)c1ccc2nc([C@H]3CCN(C4CCCCC4)C3)[nH]c2c1	3.029
CCN(CC)C(=O)N1CCN(C2=NCC(C)S2)CC1 (configuration not stated)	-3.513

SMILES	Percent Effect [%]
Cc1nc(N2CCOCC2)nc2c1CCN(C(=O)NC1CCCC1)CC2	25.82
Cc1nnc(CN(C)CC2CCCCC2)o1	96.6
CN(C)C(=O)c1cccc(CN2CCOC(Cn3cncn3)C2)c1 (configuration not stated)	102.1
Cc1nc(N2CCN(S(C)(=O)=O)CC2)cc(-n2cnc(C)c2C)n1	-12.66
COc1ccc2nc(CNC(=O)c3cc(C(C)C)on3)[nH]c2c1	-7.42
CS(=O)(=O)Cc1nc(CN2CCOc3ccccc3C2)cs1	2.526
CC(NS(=O)(=O)N(C)C(C)C)C(=O)N(C)C (configuration not stated)	-8.822
CN(C)CCCn1ccc(-c2cccc(-c3ccccn3)c2)n1	-1.271
Cc1cc(C(=O)N2CCCC(c3noc(C)n3)C2)[nH]n1 (configuration not stated)	-10.2
Cc1ncc2c(n1)CN(Cc1noc(C3CC3)n1)CC2	2.312
CC(C)(C)OC(=O)N1CCC(C(=O)NCCNc2ncccn2)CC1	98.46
Cc1ccc(OC2(C(=O)O)CCN(C(=O)c3ccoc3C)CC2)cn1	-1.307
O=C(NCCN1CCOCC1)c1cc(Cl)c2c(c1)OCCCO2	12.84
Cn1ccnc1CN1CCN(c2ccc(C#N)cc2F)CC1	2.933
CC(C)c1nccn1-c1cncc(C2CCCN(C3CCCC3)C2)n1 (configuration not stated)	108
Cc1ccc(CNC(=O)NC2CCCN(c3ncccn3)C2)cn1 (configuration not stated)	-0.9532
NC(=O)NC(=O)CCSCc1coc(-c2cccc(Cl)c2)n1	85.07
CCCn1nc(C)c(CN2CC3(CCOC3)CCC2=O)c1C (configuration not stated)	-15.65
CCCOCCNc1nc2c(s1)c(C)nn2C	-0.9549
COCCN(C)C(=O)Nc1ccc(C(=O)NCCC(=O)OC)cc1	9.449
COc1ccc(CN2CC[C@@]3(O)CCCC[C@H]3C2)cc1C(=O)O	-6.5
CCn1nc(C(C)C)cc1C(=O)NCCCOC	-18.28

SMILES	Percent Effect [%]
CC(=O)N1CCN(C(=O)c2c(Cl)c3ccccc3n2C)CC1	8.743
CSc1ccc(-n2ccnc2-c2cc3n(n2)CCNC3)cc1	-5.547
CC(=O)N1CCC(n2nccc2-c2cnc(N(C)CCO)nc2)CC1	107.1
Cn1nc(C#N)c2c1CN(C(=O)c1cccnc1)CCC2.O=C(O)C(F)(F)F	29.43
CCn1nc(C)c(-c2cncn2CCN(C)C2CCCC2)c1C.Cl	94.51
N#Cc1cccc(CNCCC(=O)N2CCc3sccc3C2)c1	-10.34
CCNC(=O)NCc1nn(CCN2CCCC2)c(=O)c2ccccc12	106.7
CN(CCc1ccncc1)C(=O)c1sccc1OC(F)F	-13.92
CN1CCN(C(=O)c2cccc(S(=O)(=O)NCC3(C)COC3)c2)CC1	-15.33
Cc1ncc(CN(C)C(=O)Nc2cccc(CN3CCOC3=O)c2)s1	6.587
Cc1ncsc1C(=O)NC1CCN(Cc2cccnc2)CC1	3.367
CNC(=O)[C@@H]1COC[C@H]2CN(C(=O)c3ccc(OC)cc3)C[C@H]21	-23.66
CCC(Nc1ccc(CCN2CCOCC2)cc1)C(N)=O (configuration not stated)	92.12
CC(C)C1CN(c2cnccn2)CCC(=O)N1Cc1ccc(F)cc1 (configuration not stated)	-0.3567
CC(=O)N1CCC(C(=O)N2CCOC(CC3CCCCC3)C2)CC1 (configuration not stated)	-4.464
Cl.O=C(Nc1cccc(CNCc2csc(Br)c2)c1)C1CC1	8.664
CC(NC(N)=O)C(=O)N(C)Cc1cccc(C(F)(F)F)c1 (configuration not stated)	-8.418
Cc1cc(S(=O)(=O)Nc2onc(C)c2C)c(C)s1	-1.825
CC(C)NC(=O)N1CCC2(CC1)C(=O)NCCN2Cc1ccccc1.O=C(O)C(F)(F)F	-27.1
NCC(c1ccc(Cl)cc1)N1CCc2sccc2C1 (configuration not stated)	85.2
Cc1nc(-c2noc3ccc(C(=O)NCCN4CCOCC4)cc23)co1	-13.78
Cn1nc(C#N)c2c1CN(C(=O)c1ccsc1)CCC2	-3.731

SMILES	Percent Effect [%]
CCn1nnnc1-c1cccc(NC(=O)COC2CCCC2)c1	5.943
CC(C)(C)CN[C@@H]1CO[C@H](CNC(=O)Nc2ccccc2)[C@H]1O	-16.93
CC(=O)c1cc(CN2C[C@H]3CC[C@@H]2CN(Cc2c(C)noc2C)C3)cs1	0.576
Cc1cc(C)c2nc(CN3CCC(CN)C3)cc(O)c2c1 (configuration not stated)	-17.01
O=C(CC1CCN(CCc2ccccc2)CC1)NC1CCOCC1	134.1
c1ccc(CN2CCC(CNc3ncnc4c3CCNCC4)CC2)cc1	97.41
OCC1N(Cc2ccc(F)cc2)[C@H]2CC[C@]1(O)CC2 (some centres not stated)	104.7
Cc1ccccc1C1CCN(CCn2cc(-c3nccs3)nn2)C1 (configuration not stated)	-6.567
COc1cccc(-c2cc(NCc3nccn3C)n(C)n2)c1	-16.42
CNC(=O)c1ccc(CN2CCN(C3=NCC(C)(C)S3)CC2)cc1	129.2
CN(Cc1ccc2nonc2c1)C(=O)c1ccc(C2CCCO2)s1 (configuration not stated)	-9.176
O=C1CO[C@H]2CN(C3CCOCC3)C[C@H]2N1Cc1ccc(F)cc1	15.12
O=C(NCCn1cccc1)C(c1ccccc1)N1CCCC1 (configuration not stated)	123.6
CCC(CNC(=O)c1cncc(Br)c1)N1CCc2ccccc2C1 (configuration not stated)	4.86
Cn1ccc(CN2CCN(CC3CC3)CC2)cc1=O	107.4
CC(C)[C@H]1CN(c2cnccn2)C[C@@H]1NC(=O)C1(C#N)CCOCC1	90.9
CCOC(=O)CC(NC(=O)c1cn(Cc2ccccc2F)nn1)C(C)C (configuration not stated)	0.973
Cn1ncc2c1NC(=O)CC2c1cc2c(cc1Cl)OCO2 (configuration not stated)	-77.33
Cc1ccc(S(=O)(=O)N2CC[C@@H](O)C2)c(F)c1	-13.3
CCc1ccc(C(=O)N2CC[C@H](Oc3cccnc3C)[C@@H](O)CC2)cc1	61.09
CN(Cc1cnn(C)c1)C(=O)NC1CCN(Cc2ccccn2)CC1	-4.519
CCc1cccc(OCCn2cccc(C#N)c2=O)c1	-12.24

SMILES	Percent Effect [%]
CN(C)C(=O)C1CCCN1c1ncnc2ccsc12 (configuration not stated)	11.36
Cc1nc(CNC2CCCN(c3cccnn3)C2)no1 (configuration not stated)	0.4362
Cc1noc([C@H]2C[C@H]3OCC[C@H]3N(Cc3cccs3)C2)n1.O=C(O)C(F)(F)F	-3.779
Cc1nc(C)n(C2CCCN(C(=O)c3cccc4[nH]ncc34)C2)n1 (configuration not stated)	0.6187
Cc1cc(NC(=O)CN2CCN(c3nccs3)C(C)C2)n(C)n1 (configuration not stated)	-9.576
CN(C)C(=O)CN1CCc2ncnc(N(C)C)c2CC1.O=C(O)C(F)(F)F	89.81
CCc1ccc(CN2CCC3(CC2)NC(=O)CC3c2ccncc2)o1.O=C(O)C(F)(F)F.O=C(O)C(F)(F)F (configuration not stated)	-16.11
CCN(CCSc1ccccc1)C(=O)c1cn([C@H]2CC[C@@H](N)CC2)nn1	-3.362
CNC(=O)C(C)(C)N1CCC[C@H]1C(=O)NC1CC1	8.345
NC(=O)C1CCCN1Cc1ccccc1NC(=O)CC(F)(F)F (configuration not stated)	-9.794
COc1ncccc1C(=O)N1CCc2c(ncnc2N2CCOCC2)C1	105
COc1nc(C)c(C(=O)N(C)Cc2nc(-c3ccccn3)no2)s1	6.707
Cc1nn(C)c(C)c1C1CCCN1Cc1nc(N)c2ccccc2n1 (configuration not stated)	120.3
Cc1ccc(C(=O)N2CCC3(CC(N(C)c4ccncn4)C3)C2)cn1 (configuration not stated)	100.9
Cn1cnc(-c2nc(C(=O)NCCN3CCOCC3)c3ccccn23)c1	-34.35
CC(C)CNc1cc(-c2c[nH]nc2C2CCN(C(=O)C3CC3)C2)ccn1 (configuration not stated)	239.9
O=C(Cc1ccc(F)cc1)NCc1ccc(C(=O)O)o1	-2.994
CN(Cc1ccncc1)C(=O)NCc1cn(-c2ccccc2)nn1	-7.371
CNC(=O)C1(c2cnccn2)CCCN1C(=O)c1c(F)cccc1F (configuration not stated)	94.23

From ChEMBL document CHEMBL3988442, “University of Dundee, Small-Polar-MMV Screening Library” (2021)
